Over roughly 33,000 sequences, “E-score (-0.5 to 0.5)” has its median near -0.035; the highest 2% begin near 0.34. Only a selection was taken, and the highest values are over-represented in it overall.
The sequences below were run against T1, Mot3 (UniProt P54785) (assay: PBM E-score (8-mer binding enrichment) (E-score (-0.5 to 0.5)); higher = stronger / more preferred TF binding). Conditions: protein concentration: 200 nM; construct: GST-full length.
T1 sequence: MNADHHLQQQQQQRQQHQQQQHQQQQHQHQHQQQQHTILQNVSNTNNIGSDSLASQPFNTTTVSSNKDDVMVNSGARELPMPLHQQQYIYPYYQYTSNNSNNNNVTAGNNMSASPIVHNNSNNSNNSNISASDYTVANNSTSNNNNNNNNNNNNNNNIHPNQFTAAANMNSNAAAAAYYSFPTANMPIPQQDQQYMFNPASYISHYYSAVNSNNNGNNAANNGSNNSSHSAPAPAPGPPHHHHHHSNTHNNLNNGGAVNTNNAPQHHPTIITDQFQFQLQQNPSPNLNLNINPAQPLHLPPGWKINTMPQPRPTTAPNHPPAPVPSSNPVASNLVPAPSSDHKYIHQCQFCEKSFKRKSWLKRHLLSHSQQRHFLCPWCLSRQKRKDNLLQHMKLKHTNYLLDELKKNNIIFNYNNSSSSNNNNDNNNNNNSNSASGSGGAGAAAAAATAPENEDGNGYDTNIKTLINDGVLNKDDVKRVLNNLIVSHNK
Procedure: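 Universal 'all 10-mer' protein binding microarrays (Agilent AMADID 015681) probed with GST-tagged S. cerevisiae TFs (full-length or DBD) made by in vitro transcription/translation (PURExpress), about 100-200 nM. Bound TF was detected with fluorescent anti-GST. Each ungapped 8-mer (which stands for itself and its reverse complement) is scored by the PBM enrichment score (E-score), a modified Wilcoxon-Mann-Whitney statistic from -0.5 to +0.5, computed with the Universal PBM Analysis Suite. Scale: above 0.35 generally sequence-specific binding.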
In the case of ACAACAAT, the “PBM E-score” value is reported as 0.182.
For ACCTGTTA, the “PBM E-score” value was 0.167.
For ATTACAGA, the “PBM E-score” value was 0.24.
ATGGCATC was tested, and the “PBM E-score” value was -0.162.
For ATTTGTAA, the “PBM E-score” value was 0.244.
ACGCTTCT was tested, and the “PBM E-score” value was -0.0128.
For GACAGGGA, the “PBM E-score” value was -0.089.
GCGCCAGC was tested, and the “PBM E-score” value was 0.128.
In the case of GGGCACCA, the “PBM E-score” value is reported as 0.171.
In the case of AAAGGTTC, the “PBM E-score” value is reported as 0.12.
ACCTGATA was tested, and the “PBM E-score” value was 0.203.
TAAAGGGA was tested, and the “PBM E-score” value was 0.016.
AATACAAG was tested, and the “PBM E-score” value was 0.313.
AGTGTCTA was tested, and the “PBM E-score” value was 0.0204.
In the case of ACAGGCTC, the “PBM E-score” value is reported as 0.404.
For GCCTTTAC, the “PBM E-score” value was 0.357.
TAAAACGA was tested, and the “PBM E-score” value was 0.0299.
GCTACCTA was tested, and the “PBM E-score” value was 0.0719.
In the case of GGCACCGA, the “PBM E-score” value is reported as 0.356.
With AGCAGTCA the “PBM E-score” value was 0.0249.
CTCATGGA was tested, and the “PBM E-score” value was 0.261.
For GCACTTAA, the “PBM E-score” value was 0.133.
In the case of CTGTAAAC, the “PBM E-score” value is reported as 0.295.
For AAGCACAG, the “PBM E-score” value was 0.0561.
For CCATCAGG, the “PBM E-score” value was -0.179.
In the case of ACAAAGGG, the “PBM E-score” value is reported as -0.0152.
AACATGTT was tested, and the “PBM E-score” value was 0.387.
For CTACTCGA, the “PBM E-score” value was 0.0146.
GTAAGGAC was tested, and the “PBM E-score” value was -0.194.
ACGTTGTG was tested, and the “PBM E-score” value was 0.137.
GAATACTC was tested, and the “PBM E-score” value was -0.0747.
In the case of CGTATGCA, the “PBM E-score” value is reported as -0.0506.
For AACTTAAA, the “PBM E-score” value was 0.212.
For CACGTGTA, the “PBM E-score” value was 0.383.
In the case of CCGAGACG, the “PBM E-score” value is reported as -0.0781.
For CCGTGTCC, the “PBM E-score” value was 0.0332.
For ACCGCGAA, the “PBM E-score” value was -0.0635.
In the case of AAGAAGTC, the “PBM E-score” value is reported as -0.0398.
For AAGCCACT, the “PBM E-score” value was -0.172.
ATCCAGCG was tested, and the “PBM E-score” value was -0.127.
GTATGTTA was tested, and the “PBM E-score” value was 0.354.
With AGCATGTA the “PBM E-score” value was 0.354.
With AGCCTTAA the “PBM E-score” value was 0.158.
In the case of GTCATTCA, the “PBM E-score” value is reported as -0.067.
For AGAAGAAG, the “PBM E-score” value was -0.0319.
With AGGTACAA the “PBM E-score” value was 0.363.
With ACATGCCC the “PBM E-score” value was 0.21.
In the case of ACAGGATG, the “PBM E-score” value is reported as 0.00887.
For CAGACAAC, the “PBM E-score” value was 0.00587.
In the case of CATGTCGC, the “PBM E-score” value is reported as 0.175.
In the case of AATGTAAT, the “PBM E-score” value is reported as 0.377.
For CCTCGTAG, the “PBM E-score” value was 0.0397.
For ATAGGAAT, the “PBM E-score” value was -0.00642.
In the case of CGCCCCCG, the “PBM E-score” value is reported as -0.351.
For CAAGAGGA, the “PBM E-score” value was 0.038.
In the case of CACATGTA, the “PBM E-score” value is reported as 0.344.
In the case of CACGTTCG, the “PBM E-score” value is reported as 0.00382.
GAGGGAAA was tested, and the “PBM E-score” value was -0.199.
With TATGTCAA the “PBM E-score” value was 0.363.
With CCTTTACA the “PBM E-score” value was 0.392.
For GATGTATA, the “PBM E-score” value was 0.195.
With GCTACACA the “PBM E-score” value was 0.253.
In the case of TGAGGCCA, the “PBM E-score” value is reported as 0.0399.
For CTAGGCGA, the “PBM E-score” value was -0.178.
For AATCTATG, the “PBM E-score” value was -0.00189.
For CAAGGCCA, the “PBM E-score” value was 0.0593.
In the case of GAAATGTA, the “PBM E-score” value is reported as 0.0874.
For CTAGGAGC, the “PBM E-score” value was -0.225.
For CTCTGTAA, the “PBM E-score” value was 0.133.
With AACATGCT the “PBM E-score” value was 0.308.
GCACAACC was tested, and the “PBM E-score” value was -0.0592.
In the case of CTGTAAAG, the “PBM E-score” value is reported as 0.24.
In the case of GTGTTAAA, the “PBM E-score” value is reported as 0.384.
For GAAAGGGA, the “PBM E-score” value was 0.0421.
In the case of CACAGGAG, the “PBM E-score” value is reported as 0.0555.
With GTGAGAGA the “PBM E-score” value was 0.0715.
With GAAGCTTC the “PBM E-score” value was -0.191.
GTTGCCTA was tested, and the “PBM E-score” value was 0.488.
AAGACGCA was tested, and the “PBM E-score” value was -0.0452.
For CTCACGAG, the “PBM E-score” value was -0.266.
ACGTGTCA was tested, and the “PBM E-score” value was 0.342.
AAGTGCCT was tested, and the “PBM E-score” value was 0.48.
In the case of AGGACACG, the “PBM E-score” value is reported as 0.071.
In the case of AGTGTGCG, the “PBM E-score” value is reported as -0.149.
With AACATGCA the “PBM E-score” value was 0.324.
For CCTTTACG, the “PBM E-score” value was 0.172.
